# Assays:
# Details in all cases: concentration: 1 μM,replicates: in singlicate; n = 1
# RIOK1 = tested on: RIOK1
# RIOK2 = tested on: RIOK2
# RIOK3 = tested on: RIOK3
# RIPK1 = tested on: RIPK1
# RIPK2 = tested on: RIPK2
# RIPK4 = tested on: RIPK4
# RIPK5 = tested on: RIPK5
# ROCK2 = tested on: ROCK2
# ROS1 = tested on: ROS1
# ROCK1 = tested on: ROCK1
# 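Further: KINOMEscan kinase panel screen.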
SMILES,%Inh (RIOK1),%Inh (RIOK2),%Inh (RIOK3),%Inh (RIPK1),%Inh (RIPK2),%Inh (RIPK4),%Inh (RIPK5),%Inh (ROCK2),%Inh (ROS1),%Inh (ROCK1)
Nc1nccc(-c2ccc3c(N)n[nH]c3c2)n1 [GSK1034945],96.5%,52%,91.2%,3%,14%,77%,0%,56%,0%,
C[C@@H](Oc1cc(-n2cnc3cc(-c4cnn(C)c4)ccc32)sc1C(N)=O)c1ccccc1Cl [GSK580432],100%,25%,82%,39%,10%,0%,15%,11%,27%,14%
CCn1c(-c2nonc2N)nc2cncc(Br)c21 [SB-738004],19%,3%,17%,27%,11%,58%,1%,99.6%,7%,99.7%
C[C@@H](Oc1cc(-n2cnc3cc(-c4ccncc4)ccc32)sc1C(N)=O)c1ccccc1Cl [GSK479719],94.1%,9%,100%,0%,17%,8%,37%,49%,8%,3%
COc1cc(Nc2nccc(N3CCC(NC(=O)c4cccc(C#N)c4)C3)n2)cc(OC)c1OC (stereo not shown) [GSK1379751],90.2%,0%,89%,0%,25%,32%,0%,35%,9%,10%
Cc1n[nH]c2cc(Nc3ccnc(Nc4cccc(CN5CCOCC5)c4)n3)ccc12 [GW682569],100%,84%,96.5%,4%,79%,62%,0%,1%,57%,27%
CN(c1ccc2c(c1)nc(NCc1ccc(F)cc1)n2C)c1ccnc(Nc2ccc(CS(C)(=O)=O)cc2)n1.Cl [GW813244],1%,21%,17%,99.8%,25%,24%,50%,42%,57%,0%
COc1cc2ncn(-c3cc(OCC4CCCCC4)c(C(N)=O)s3)c2cc1OC [GSK204559],90%,5%,67%,2%,0%,0%,0%,0%,9%,0%
CC(=O)Nc1ccc(-c2cc3ncnc(SCC(=O)O)c3s2)cc1,8%,0%,15%,0%,0%,2%,14%,0%,6%,0%
CCCC(=O)Nc1n[nH]c2ncccc12 [SB-601436],0%,0%,0%,0%,0%,0%,0%,0%,8%,0%
C[C@@H]1CNc2c(sc3ccc4nc(-c5ccncc5)ccc4c23)C(=O)N1,0%,0%,5%,0%,0%,0%,0%,1%,14%,14%
O=C(Nc1ccccc1)c1cccc(Oc2ccc3nccn3n2)c1,0%,11%,8%,15%,0%,26%,0%,0%,0%,34%
CC(=O)c1c(-c2ccncc2)[nH]c(-c2ccncc2)c1C [GW493036],17%,14%,0%,0%,14%,0%,0%,27%,0%,46%
Cc1cccc2c(-c3ccncc3)c(-c3ccc(F)cc3)nn12.Cl [GW461487],0%,100%,0%,0%,48%,0%,0%,12%,0%,18%

# — PMC5540273 (PLoS ONE, 2017)
